According to ChEMBL document CHEMBL4513216, “Probing the Open Global Health Chemical Diversity Library for Multistage-Active Starting Points for Next-Generation Antimalarials” (ACS Infect Dis, 2020):
Screen size: about 68,000 compounds; about 2,700 (4%) showed an effect of 50% or more. The list comes from a sample in which strong results are over-represented; it also holds similar structures and randomly drawn compounds.

System: Plasmodium berghei
Experiment: Screen against P. berghei liver stage (PbLuc), transformed with Luciferase, at 2uM
Assay type: functional, HepG2
Conditions: tested at 2 uM

Row | Structure (SMILES) | INHIBITION [%]
1 | COc1ccccc1OCCC(=O)NCc1ncc(C)c(OC)c1C | 40.51
2 | CC(=O)N1CC[C@@H]2CN(Cc3ccncc3)S(=O)(=O)[C@@H]2CC1 | -66.17
3 | CC(C)Oc1ccc(CSc2nnc(CN3CCCC3=O)o2)cc1 | 0.63
4 | Cc1nc(CO[C@H]2CN(Cc3cccs3)[C@@H]3COC[C@H]23)cs1 | 56.76
5 | CSCC(=O)N(C)Cc1cnn(-c2ccc(F)cc2)c1 | -9.65
6 | CC(O)CNC(=O)CCc1nc2ncccc2[nH]1 (stereo unspecified) | 17.33
7 | CCn1cnnc1CNC(=O)c1ccc(Cl)cc1F | 39.32
8 | CCN1CCC2(CCC1=O)CN(c1ccnc(SC)n1)CCN2C (stereo unspecified) | -1.27
9 | COC(=O)c1ccc(NCc2csc(C)n2)cc1Cl | -37.11
10 | COc1ccc(CNC(C)c2cnn(C)c2)cc1OC1CCCC1 (stereo unspecified) | 51.76
11 | CCN1CC(COc2ccc(OC)cc2)Oc2ccncc2S1(=O)=O (stereo unspecified) | 18.99
12 | O=C1CCSCC(C(=O)N2CCCC2)N1 (stereo unspecified) | 19.35
13 | Cc1nc2c(cc1C(=O)O)CCN(CC1CC1)CC2 | -14.21
14 | Cc1cnc(N2CCC3(CCN(CC4CCCC4)C3=O)CC2)nc1 | 45.28
15 | CC(C)(C)C(O)CN1CCN(Cc2cccc(C#N)c2)CC1 (stereo unspecified) | -4.89
16 | O=C(NCc1cc[nH]n1)N1CCCCC(N2CCCC2)C1 (stereo unspecified) | 8.37
17 | CCc1ccc(C(COC)NC(=O)c2ccc(C(N)=O)cc2)o1 (stereo unspecified) | 15.56
18 | COC1CCN(C(=O)c2ccccc2NCc2cccnc2)CC1 | 54.77
19 | O=C(c1c[nH]c(=O)cn1)N1C[C@H]2CC[C@@H](C1)N(Cc1ccccc1)C2 | 24.51
20 | Cc1cccc(CN2CCc3onc(CO)c3C2)n1 | 52.12
21 | CC(CCNC(=O)NCCc1ccncc1)c1ccccc1 (stereo unspecified) | 54.29
22 | CC(=O)N1CC2(CCN(C(=O)c3cccc4[nH]ccc34)CC2)C1 | 3

Row | Structure (SMILES) | INHIBITION [%]
23 | CCn1ncc(CN2CCN(C(=O)Cn3cc(Br)c(C)n3)CC2)c1C | -22.24
24 | Cc1nn(C)c(C)c1C(C(=O)O)N1CCc2ccccc2C1 (stereo unspecified) | 11.33
25 | CNS(=O)(=O)c1ccc(CNC(=O)C2CCCO2)cc1 (stereo unspecified) | 52.17
26 | O=C(Nc1ccc(N2CCOCC2)nc1)N1CCc2sccc2C1 | 57.59
27 | Cn1cc(CN2C[C@@H]3COC[C@]3(CNC(=O)c3ccco3)C2)cn1 | 67.67
28 | CC(=O)Nc1ccc(C(=O)N(C)Cc2cccc(F)c2)s1 | 45.05
29 | COc1cc(NC(=O)c2ccc(CN3CC[C@H](O)C3)cc2)cc(OC)c1 | 20.71
30 | COc1ccc(F)cc1C(=O)N1CCCC(CNS(C)(=O)=O)C1 (stereo unspecified) | -42.84
31 | O=C(NCc1cc[nH]n1)NC1CCCN(c2ncccn2)C1 (stereo unspecified) | 12.8
32 | NCCC(=O)N1CCC2(CC1)CN(C(=O)Cc1ccc(Cl)cc1)CCO2 | 10.62
33 | O=C(COc1coc(CN2CCOCC2)cc1=O)Nc1ccc(Cl)cc1 | 16.49
34 | CN(C)c1nccc(N2CCO[C@H]3CN(Cc4ccsc4)C[C@H]32)n1 | -33.63
35 | CNc1nc(C)cc(NC2CCCN(C3Cc4ccccc4C3)C2)n1 (stereo unspecified) | 58.03
36 | Cc1nccn1C1CCCN(C(=O)c2ccc3c(c2)nnn3C)C1 (stereo unspecified) | 1.61
37 | O=S(=O)(C1CC1)N1C[C@H](Oc2ccccn2)[C@H]2OCCC[C@H]21 | 17.77
38 | CSC(C)C(=O)NS(=O)(=O)c1ccc(F)c(C(F)(F)F)c1 (stereo unspecified) | 51.48
39 | Cn1cc(C(=O)Nc2cccc(CCN3CCCC3)c2)ccc1=O | -51.94
40 | Cc1ccc(N2CC3(COCCN(Cc4cccnc4)C3)OCC2=O)s1 (stereo unspecified) | -5.44
41 | Cn1nc(-c2ccccc2)cc1[C@H]1CN2CC[C@H]1C[C@@H]2CNS(C)(=O)=O | 62.25
42 | COc1ccc(C2CCCCCN2S(N)(=O)=O)cc1 (stereo unspecified) | -16.65
43 | CC(C)CN1CCc2[nH]cnc2C12CCN(C(=O)c1cnn(C)c1)CC2 | 51.14
44 | Cc1cc(CN2CCCC(CNC(=O)Cn3cccn3)C2)oc1C (stereo unspecified) | 2.9

Row | Structure (SMILES) | INHIBITION [%]
45 | Cc1nccn1-c1cccc(N2CCC(OCC3CCCCO3)CC2)n1 (stereo unspecified) | -16.7
46 | c1ccn(Cc2nnc3n2CCCN(Cc2ccoc2)C3)c1 | 18.31
47 | CCN(CC)S(=O)(=O)NCC(O)c1c(Cl)cccc1Cl (stereo unspecified) | 51
48 | COc1cccc(-c2cc(NCC(=O)O)nc3[nH]ccc23)n1 | 74.44
49 | COc1cc(-n2cccc2)c(Cl)cc1C(=O)NS(C)(=O)=O | 1.06
50 | CN(C(=O)c1cccc(NCc2cccs2)c1)C(C1CC1)C1CC1 | 29.41
51 | CC(=O)N1CC[C@H](c2nnc(Cc3c[nH]c4ccccc34)o2)C1 | 26.01
52 | CC(=O)Nc1ccc(CN2CCc3[nH]cnc3C2c2nccn2C)cc1 (stereo unspecified) | -42.54
53 | COc1c(Cl)cc(C(=O)NCCNc2ncccn2)cc1Cl | 21.97
54 | Cc1nn(CC(=O)N(C)Cc2nncn2C(C)C)c(=O)c2ccccc12 | -0.47
55 | c1ccc(C2CCCN2Cc2nnnn2C2CC2)cc1 (stereo unspecified) | 7.74
56 | COc1ccnc(N2CCN(C(=O)Cc3ccsc3)CC2)n1 | 25.61
57 | O=C(CCn1ccccc1=O)N1CCCC(COc2ccc(F)cc2)C1 (stereo unspecified) | 8.25
58 | COc1ccc(C2=CCN(C(=O)C3CCC3)CC2)cc1 | -17.31
59 | Cc1ccc(S(=O)(=O)NC(=O)CCOCc2ccccc2)s1 | 53.13
60 | O=C(Cc1ccsc1)N1C[C@@H]2OCCN(c3cnccn3)[C@@H]2C1 | 21.42
61 | OCc1ccc(CNc2ccccc2CN2CCC(O)CC2)o1 | 5.02
62 | O=C(CCc1ccsc1)N1CCC(n2cc(CO)nn2)CC1 | -25.13
63 | CC(C)CC(CNC(=O)NCc1cc[nH]n1)N1CCOCC1 (stereo unspecified) | 40.29
64 | COCC(NC(=O)c1cnn(C)c1)c1cccc(C(F)(F)F)c1 (stereo unspecified) | 31.38
65 | CNc1cccc(C2CCCN(C(=O)c3cncs3)C2)n1 (stereo unspecified) | -33.77
66 | COc1ccc(-n2ccc(CNCc3cccc(OC)c3)n2)cc1 | 28.75
